CYP2C19 inhib – blockers of cytochrome P450 2C19 activity – biochemical, luminescence, ADME assay, primary screen; P33261; CYP2C19 Supersomes, luciferin-H EGE luminescence, 30 min; inhibition, % at 5 µM; 21% of 96,000 active;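 active means CYP2C19 inhibition above a set limit at 5 µM in the primary screen, cut at about 50% in these data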;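 further: plate controls were negative control wells for no effect and 2.5 mM tranylcypromine positive control for full effect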
Target sequence (P33261 whole entry, looked up): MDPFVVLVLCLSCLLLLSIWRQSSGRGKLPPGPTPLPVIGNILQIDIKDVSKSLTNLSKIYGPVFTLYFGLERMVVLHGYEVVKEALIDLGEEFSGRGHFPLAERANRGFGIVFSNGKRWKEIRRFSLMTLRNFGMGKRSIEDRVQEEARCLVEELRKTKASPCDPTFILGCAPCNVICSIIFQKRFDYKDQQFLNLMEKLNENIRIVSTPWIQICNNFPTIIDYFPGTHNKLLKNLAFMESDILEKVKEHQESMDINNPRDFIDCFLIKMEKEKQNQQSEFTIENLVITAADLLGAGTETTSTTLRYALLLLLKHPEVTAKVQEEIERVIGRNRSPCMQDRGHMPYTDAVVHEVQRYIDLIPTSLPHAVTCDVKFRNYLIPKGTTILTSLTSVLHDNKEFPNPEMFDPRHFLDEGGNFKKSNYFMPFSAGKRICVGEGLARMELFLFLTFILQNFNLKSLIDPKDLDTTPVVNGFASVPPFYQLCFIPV
PostGolgi ctrl – growth inhibition of yeast control strain, primary screen, counter-screen for post-Golgi transport modulator project | efflux-deficient yeast background strain, growth absorbance A615, 16 h | inhibition, % at 10 µM | 5% of 98,000 active | AID 738, 2007
CYP2C9 act – human CYP2C9 activators, primary screen, biochemical, luminescence. 1.4% of 96,000 active. activation factor at 5 µM. recombinant CYP2C9, luciferin-H conversion; stronger effect = higher value; factor 1 = untreated enzyme, 0 = blocked;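 active means activation factor of 2 or more for CYP2C9 at a 5 µM dose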;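 further: 0 = sulfaphenazole-blocked wells and 1 = vehicle-only wells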
CYP2C9 inhib – blockers of cytochrome P450 2C9 activity – biochemical, luminescence, ADME assay, primary screen; 20% of 96,000 active; P11712; inhibition, % at 5 µM; CYP2C9 Supersomes, luciferin-H conversion;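 active means blocking of liver enzyme CYP2C9 beyond about 50% at 5 µM, limit read from the data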
PostGolgi yeast – phenotypic screen on post-Golgi transport, primary screen; post-Golgi transport phenotypic cell assay; inhibition, % at 10 µM; 0.9% of 98,000 active;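 further: yeast cells grown in 1536-well plates; yeast grown about 18 h at 30C before absorbance read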
CYP2C19 activ – human CYP2C19 activators, primary screen, biochemical, luminescence. Cytochrome P450 2C19 (Homo sapiens), P33261. recombinant CYP2C19, luciferin-H EGE luminescence; stronger effect = higher value; 0 = fully inhibited enzyme, 1 = untreated enzyme. activation factor at 5 µM. 96,000 tested, under 10 active. AID 1025, 2008;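 active means activation factor of at least 2 at 5 µM in the primary screen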;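 further: 0 = wells with 2.5 mM tranylcypromine and 1 = vehicle-only wells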
Active calls of the source: *. This is a sample that favours compounds with a hit; in the whole collection about 32% have one here. Unless noted, no stated cut-off is given here; in the data, active means inhibition above about 30%; inactive means the rest.

Screening COc1ccc(C(=O)COc2nc(C)cc(C)c2C#N)cc1 returned CYP2C19 inhib 43.6, PostGolgi ctrl -0.9, CYP2C9 act 0.8, CYP2C9 inhib 15.1, PostGolgi yeast 0.5 and CYP2C19 activ 0.6.
CCc1nn2cc(-c3ccccc3)nc2s1 was read as CYP2C19 inhib 88.0*, PostGolgi ctrl 3.4, CYP2C9 act 0.4, CYP2C9 inhib 58.8*, PostGolgi yeast -0.2 and CYP2C19 activ 0.1.
O=C(NCc1cc(C(F)(F)F)cc(C(F)(F)F)c1)C1CC(c2c(Cl)cccc2Cl)=NO1 (configuration not stated) was read as CYP2C19 inhib 62.2*, PostGolgi ctrl 18.8, CYP2C9 act 0.2, CYP2C9 inhib 77.0*, PostGolgi yeast -4.7 and CYP2C19 activ 0.4.
O=C(/C=C/c1ccccc1Cl)c1cccnc1 was read as CYP2C19 inhib 54.5*, PostGolgi ctrl 9.8, CYP2C9 act 0.9, CYP2C9 inhib 13.0, PostGolgi yeast -11.7 and CYP2C19 activ 0.5.
Cc1cc2ncn(C(=O)c3c(-c4ccccc4Cl)noc3C)c2cc1C was read as CYP2C19 inhib 37.6, PostGolgi ctrl 3.7, CYP2C9 act 0.6, CYP2C9 inhib 44.1, PostGolgi yeast 0.6 and CYP2C19 activ 0.6.
Screening N#Cc1nc(-c2ccccc2F)oc1NCCN1CCOCC1 returned CYP2C19 inhib 63.8*, PostGolgi ctrl 11.1, CYP2C9 act 0.7, CYP2C9 inhib 27.0, PostGolgi yeast -4.2 and CYP2C19 activ 0.4.
`COc1ccccc1-c1c(C)nn2c(N3CCCCCC3)cc(C)nc12` gave CYP2C19 inhib 6.3, PostGolgi ctrl 31.1*, CYP2C9 act 0.9, CYP2C9 inhib 8.8, PostGolgi yeast -6.9 and CYP2C19 activ 0.9.
COc1ccc(N(CC(=O)N2CCc3ccccc32)S(=O)(=O)c2c(C)noc2C)cc1 was read as CYP2C19 inhib 1.8, PostGolgi ctrl 19.6, CYP2C9 act 0.9, CYP2C9 inhib 13.1, PostGolgi yeast 13.5 and CYP2C19 activ 1.
Screening CCOC(=O)c1ccc(CSc2n[nH]c(C)n2)o1 returned CYP2C19 inhib 65.4*, PostGolgi ctrl 7.6, CYP2C9 act 0.8, CYP2C9 inhib 20.5, PostGolgi yeast -5.0 and CYP2C19 activ 0.3.
CCOC(=O)Cc1csc(NC(=O)c2ccoc2C)n1 was read as CYP2C19 inhib 93.4*, PostGolgi ctrl 12.6, CYP2C9 act 0.3, CYP2C9 inhib 73.6*, PostGolgi yeast -8.1 and CYP2C19 activ 0.1.
`Cc1cc2cc(C)c3nnc(SCC(=O)NCc4ccco4)n3c2cc1C` gave CYP2C19 inhib 21.3, PostGolgi ctrl 10.0, CYP2C9 act 0.7, CYP2C9 inhib 32.9, PostGolgi yeast -4.7 and CYP2C19 activ 0.8.
For CCOC(=O)c1[nH]c(CSc2nnnn2-c2ccccc2C)c(C(=O)OCC)c1C the results were CYP2C19 inhib 36.2, PostGolgi ctrl -1.2, CYP2C9 act 0.5, CYP2C9 inhib 54.0*, PostGolgi yeast -3.7 and CYP2C19 activ 0.6.
CCn1c(SCC(=O)N2CCc3ccccc32)nnc1-c1c[nH]c2ccccc12 was read as CYP2C19 inhib 6.6, PostGolgi ctrl 10.7, CYP2C9 act 1, CYP2C9 inhib 4.7, PostGolgi yeast -1.5 and CYP2C19 activ 0.9.
`COc1ccc(C(=O)C(CN2CCCC2)c2ccccc2)cc1` (configuration not stated) gave CYP2C19 inhib 16.9, PostGolgi ctrl -1.6, CYP2C9 act 0.8, CYP2C9 inhib 17.7, PostGolgi yeast -4.3 and CYP2C19 activ 0.8.
For Cc1nn(-c2cc(N3CCOCC3)ccc2[N+](=O)[O-])c(=O)c2ccccc12 the results were CYP2C19 inhib -4.9, PostGolgi ctrl 6.9, CYP2C9 act 0.8, CYP2C9 inhib 20.4, PostGolgi yeast 0.9 and CYP2C19 activ 1.
Screening COC(=O)C1=C(C)N(c2cccc(Cl)c2)C(=O)C1 returned CYP2C19 inhib 64.5*, PostGolgi ctrl 17.1, CYP2C9 act 0.8, CYP2C9 inhib 23.2, PostGolgi yeast -7.3 and CYP2C19 activ 0.4.
Clc1ccc(-c2nnc3sc(Cc4cccs4)nn23)c(Cl)c1 was read as CYP2C19 inhib 86.6*, PostGolgi ctrl 50.1*, CYP2C9 act 0.2, CYP2C9 inhib 78.5*, PostGolgi yeast -12.5 and CYP2C19 activ 0.1.
Screening c1coc(CNC2C3CC4CC(C3)CC2C4)c1 (configuration not stated) returned CYP2C19 inhib 11.4, PostGolgi ctrl 22.1, CYP2C9 act 0.9, CYP2C9 inhib 12.8, PostGolgi yeast -16.1 and CYP2C19 activ 0.9.
Cc1ccc(-c2n[nH]c(=O)c3ccccc23)cc1N was read as CYP2C19 inhib 67.6*, PostGolgi ctrl 3.2, CYP2C9 act 0.8, CYP2C9 inhib 23.0, PostGolgi yeast 4.6 and CYP2C19 activ 0.3.
Screening CCOc1ccc(C(=O)c2ccc(OCC)c(N)c2)cc1N returned CYP2C19 inhib 75.6*, PostGolgi ctrl 6.2, CYP2C9 act 0.6, CYP2C9 inhib 43.1, PostGolgi yeast 0.9 and CYP2C19 activ 0.2.
`CCCCN1C(=O)c2ccc(C(=O)Nc3c(N)n(CCCC)c(=O)n(C)c3=O)cc2C1=O` gave CYP2C19 inhib 8.5, PostGolgi ctrl 7.0, CYP2C9 act 0.4, CYP2C9 inhib 56.5*, PostGolgi yeast -9.1 and CYP2C19 activ 0.9.
`CN(C)/C=C/C(=O)/C=C/c1cn(-c2ncc(C(F)(F)F)cc2Cl)c2ccccc12` gave CYP2C19 inhib 14.8, PostGolgi ctrl 28.8, CYP2C9 act 0.9, CYP2C9 inhib 13.0, PostGolgi yeast 12.6 and CYP2C19 activ 0.9.
Screening COC1(OC)N=C(NC(=O)Nc2ccccc2)C2(C#N)C(c3ccccc3)C12C#N (configuration not stated) returned CYP2C19 inhib -3.5, PostGolgi ctrl 27.4, CYP2C9 act 0.9, CYP2C9 inhib 5.3, PostGolgi yeast 12.1 and CYP2C19 activ 1.
Screening COc1cccc(N2CCN(C(=O)C3C4C=CC5(CN(Cc6ccccc6Cl)C(=O)C35)O4)CC2)c1 (configuration not stated) returned CYP2C19 inhib 22.2, PostGolgi ctrl 6.8, CYP2C9 act 0.4, CYP2C9 inhib 62.1*, PostGolgi yeast -8.5 and CYP2C19 activ 0.8.
`Nc1c(C(O)(C(F)(F)F)C(F)(F)F)ccc2ccccc12` gave PostGolgi ctrl 27.4 and PostGolgi yeast 5.8.
For Cc1cccc(NC(=O)c2cc(=O)c3ccccc3o2)n1 the results were CYP2C19 inhib 2.5, PostGolgi ctrl 7.5, CYP2C9 act 1.1, CYP2C9 inhib -11.6, PostGolgi yeast -0.6 and CYP2C19 activ 1.
`CCOc1ccc(NC(=O)c2ccccc2OCC(=O)c2ccccc2)cc1` gave CYP2C19 inhib 61.3*, PostGolgi ctrl 23.0, CYP2C9 act 0.1, CYP2C9 inhib 88.1*, PostGolgi yeast 2.7 and CYP2C19 activ 0.4.

Screening data: PubChem, several laboratories
